Values joined by “and” are separate entries in the source; they are usually repeats but may differ in a detail not shown here. Identical values can stand only once. About 2,000 (36%) of roughly 5,500 compounds were called active. About 18% were inconclusive and are not listed. Cut-off read from the data, not from the text of the source: active = normalized growth mostly below about 0.91 (no sharp cut-off); inconclusive = no clear call, values can overlap the other calls; inactive = mostly above about 0.92. Some of the results follow.
Assay: chemical genetic growth profiling, strain panel (AID 1159580);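 note: tested at 20 µM; growth read once vehicle control cultures reached saturation at 30 °C; 1 = growth at the plate median or of vehicle wells; lower values mean less growth of the strain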
Settings: growth OD

Measured: normalized growth

CNCCCC12CCC(c3ccccc31)c1ccccc12
inactive: S. cerevisiae deletion strains, locus YJR075W, strain HOC1, hits give low values 0.991 and 0.989 | S. cerevisiae deletion strains, locus YKL009W, strain mrt4, hits give low values 0.978 | S. cerevisiae deletion strains, locus YKL068W, hits give low values 0.983 | S. cerevisiae deletion strains, locus YKL085W, strain MDH1 (second series), hits give low values 0.982 | S. cerevisiae deletion strains, locus YKL085W, strain MDH1, hits give low values 0.982 | S. cerevisiae deletion strains, locus YKL160W, strain elf1, hits give low values 0.968 | S. cerevisiae deletion strains, locus YKR001C, strain vps1, hits give low values 1.02 | S. cerevisiae deletion strains, locus YKR026C, strain gcn3, hits give low values 0.979 | S. cerevisiae deletion strains, locus YKR091W, strain srl3, hits give low values 0.973 | S. cerevisiae deletion strains, locus YLL001W, strain dnm1, hits give low values 1.01 | S. cerevisiae deletion strains, locus YLL026W, hits give low values 0.97 | S. cerevisiae deletion strains, locus YLL041C, strain sdh2, hits give low values 0.98 | S. cerevisiae deletion strains, locus YLR027C, strain aat2, hits give low values 0.964 | S. cerevisiae deletion strains, locus YLR039C, strain RIC1, hits give low values 1.29 | S. cerevisiae deletion strains, locus YLR058C, strain SHM2, hits give low values 0.984 | S. cerevisiae deletion strains, locus YLR102C, strain apc9, hits give low values 0.992 | S. cerevisiae deletion strains, locus YLR113W, strain HOG1, hits give low values 1.01 | S. cerevisiae deletion strains, locus YLR221C, strain rsa3, hits give low values 0.998 | S. cerevisiae deletion strains, locus YLR258W, strain gsy2, hits give low values 0.974 | S. cerevisiae deletion strains, locus YLR262C, strain YPT6 (second series), hits give low values 0.937 | S. cerevisiae deletion strains, locus YLR262C, strain YPT6, hits give low values 1.32 | S. cerevisiae deletion strains, locus YLR268W, strain sec22, hits give low values 0.975 | S. cerevisiae deletion strains, locus YLR320W, strain mms22, hits give low values 0.992 | S. cerevisiae deletion strains, locus YLR330W, strain CHS5, hits give low values 0.993 | S. cerevisiae deletion strains, locus YLR342W, strain FKS1 (second series), hits give low values 0.944 | S. cerevisiae deletion strains, locus YLR342W, strain FKS1, hits give low values 0.954 | S. cerevisiae deletion strains, locus YLR357W, strain rsc2, hits give low values 0.968 | S. cerevisiae deletion strains, locus YLR370C, strain arc18, hits give low values 0.98 | S. cerevisiae deletion strains, locus YLR371W, strain rom2, hits give low values 0.963 | S. cerevisiae deletion strains, locus YLR384C, strain iki3, hits give low values 0.989 | S. cerevisiae deletion strains, locus YLR418C, strain cdc73, hits give low values 0.857 | S. cerevisiae deletion strains, locus YML016C, strain PPZ1, hits give low values 0.986 | S. cerevisiae deletion strains, locus YML032C, strain rad52, hits give low values 0.963 | S. cerevisiae deletion strains, locus YML120C, strain ndi1, hits give low values 0.976 | S. cerevisiae deletion strains, locus YML124C, strain tub3, hits give low values 0.995 | S. cerevisiae deletion strains, locus YMR058W, strain fet3, hits give low values 0.952 | S. cerevisiae deletion strains, locus YMR078C, strain ctf18, hits give low values 0.984 | S. cerevisiae deletion strains, locus YMR125W, strain sto1, hits give low values 0.939 | S. cerevisiae deletion strains, locus YMR129W, hits give low values 0.979 | S. cerevisiae deletion strains, locus YMR205C, strain PFK2, hits give low values 0.999 | S. cerevisiae deletion strains, locus YMR223W, strain ubp8, hits give low values 0.951 | S. cerevisiae deletion strains, locus YMR231W, strain pep5, hits give low values 0.985 | S. cerevisiae deletion strains, locus YMR263W, strain SAP30, hits give low values 0.992 and 1 | S. cerevisiae deletion strains, locus YMR307W, strain GAS1, hits give low values 0.979 | S. cerevisiae deletion strains, locus YNL067W, strain RPL9B, hits give low values 1 | S. cerevisiae deletion strains, locus YNL071W, strain lat1, hits give low values 0.986 | S. cerevisiae deletion strains, locus YNL128W, strain TEP1, hits give low values 1.03 | S. cerevisiae deletion strains, locus YNL153C, strain GIM3, hits give low values 1 | S. cerevisiae deletion strains, locus YNL175C, strain NOP13, hits give low values 1.02 | S. cerevisiae deletion strains, locus YNL183C, strain NPR1, hits give low values 0.949 | S. cerevisiae deletion strains, locus YNL197C, strain WHI3, hits give low values 1.03 | S. cerevisiae deletion strains, locus YNL209W, strain ssb2, hits give low values 0.967 | S. cerevisiae deletion strains, locus YNL224C, strain SQS1, hits give low values 1.01 | S. cerevisiae deletion strains, locus YNL233W, strain BNI4, hits give low values 0.954 | S. cerevisiae deletion strains, locus YNL248C, strain rpa49, hits give low values 0.932 | S. cerevisiae deletion strains, locus YNL250W, strain rad50, hits give low values 0.982 | S. cerevisiae deletion strains, locus YNL271C, strain bni1, hits give low values 0.993 | S. cerevisiae deletion strains, locus YNL298W, strain CLA4, hits give low values 0.967 | S. cerevisiae deletion strains, locus YNL307C, strain MCK1, hits give low values 0.978 | S. cerevisiae deletion strains, locus YNL322C, strain KRE1 (second series), hits give low values 0.976 | S. cerevisiae deletion strains, locus YNR049C, strain mso1, hits give low values 0.971 | S. cerevisiae deletion strains, locus YNR052C, strain pop2, hits give low values 0.962 | S. cerevisiae deletion strains, locus YOL012C, strain htz1 0.584 | S. cerevisiae deletion strains, locus YOL147C, strain pex11, hits give low values 0.987 | S. cerevisiae deletion strains, locus YOR001W, strain rrp6, hits give low values 0.992 | S. cerevisiae deletion strains, locus YOR061W, strain CKA2, hits give low values 0.991 | S. cerevisiae deletion strains, locus YOR069W, strain VPS5, hits give low values 0.993 | S. cerevisiae deletion strains, locus YOR070C, strain gyp1, hits give low values 0.983 | S. cerevisiae deletion strains, locus YOR080W, strain dia2, hits give low values 0.951 | S. cerevisiae deletion strains, locus YOR083W, strain WHI5 (second series), hits give low values 0.999 | S. cerevisiae deletion strains, locus YOR083W, strain WHI5, hits give low values 0.913 | S. cerevisiae deletion strains, locus YOR106W, strain vam3, hits give low values 0.95 | S. cerevisiae deletion strains, locus YOR136W, strain idh2, hits give low values 0.99 | S. cerevisiae deletion strains, locus YOR144C, strain elg1, hits give low values 0.997 | S. cerevisiae deletion strains, locus YOR184W, strain ser1, hits give low values 1.02 | S. cerevisiae deletion strains, locus YOR231W, strain MKK1, hits give low values 1.02 | S. cerevisiae deletion strains, locus YOR265W, strain rbl2, hits give low values 0.983 | S. cerevisiae deletion strains, locus YOR270C, strain vph1, hits give low values 0.927 | S. cerevisiae deletion strains, locus YOR290C, strain snf2, hits give low values 0.94 | S. cerevisiae deletion strains, locus YOR316C, strain cot1, hits give low values 0.991 | S. cerevisiae deletion strains, locus YPL051W, strain arl3, hits give low values 0.938 | S. cerevisiae deletion strains, locus YPL055C, strain LGE1, hits give low values 0.982 | S. cerevisiae deletion strains, locus YPL078C, strain atp4, hits give low values 0.967 | S. cerevisiae deletion strains, locus YPL106C, strain sse1, hits give low values 0.975 | S. cerevisiae deletion strains, locus YPL240C, strain hsp82, hits give low values 0.984 | S. cerevisiae deletion strains, locus YPL241C, strain CIN2, hits give low values 0.991 and 0.996 | S. cerevisiae deletion strains, locus YPL256C, strain CLN2, hits give low values 0.995 | S. cerevisiae deletion strains, locus YPR119W, strain clb2, hits give low values 0.992 | S. cerevisiae deletion strains, locus YPR141C, strain kar3, hits give low values 0.979 | S. cerevisiae deletion strains, locus YPR163C, strain tif3, hits give low values 0.994 | S. cerevisiae deletion strains, locus YPR167C, strain met16, hits give low values 0.996 | S. cerevisiae deletion strains, strain wtn01, hits give low values 0.964 | S. cerevisiae strains, strain wild type, hits give low values 0.993

From PubChem BioAssay AID1159580 (chemical genetic matrix, 2015)
